We go through 36 molecules from PubChem BioAssay (NCATS).

Results filed as inconclusive are left out. Values without a mark were called inactive. The source made the active and inactive calls. Calls come from the whole dose curve; as a rule, active = well fitted curve in the direction sought with a large enough effect; inconclusive = small, poorly fitted or top-dose-only effect, or another doubt; inactive = no such curve, though single readings can be large; an effect the other way counts as inactive or inconclusive.
Potency is the fitted concentration of half-maximal effect.

The first assay can be described thus: BET inhibitor-based combinations targeting novel dependencies in MECOM-rearranged (r) AML: UCSD-AML1 cell line (AID 2202235).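 For viability (% of control): plate controls were DMSO vehicle wells for no effect and blank wells for full effect.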 Note: nearly all actives have a fitted effect of over 40% in size. The conditions noted are these: UCSD-AML1 AML cells viability, CellTiter-Glo, 48 h; series mostly up to 46 µM; viability (% of control): at the top concentration. The procedure, abridged: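 Activity is given as area under the curve and as Z-AUC, mean-centred within each cell line. It comes from 11-point dose curves normalized to DMSO and empty wells. CellTiter-Glo luminescence was read after 48 hr drug exposure of 500 cells/well.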
On the technique in general: In ATP-based viability assays light output follows the ATP content of the culture.
For the molecule `O=C(CCCCCCC(=O)N/N=C/c1ccc(N(c2ccccc2)c2ccccc2)cc1)NO`, the Potency was 7420 nM (active). On the same count and under the same terms, with `Nc1nc(F)nc2c1ncn2[C@@H]1O[C@H](COP(=O)(O)O)[C@@H](O)[C@@H]1O` the figure was 1180 nM (active).

Regarding `COc1cc2ncn(-c3cc(OCc4ccccc4C(F)(F)F)c(C(N)=O)s3)c2cc1OC`, the Potency is 2350 nM (active). On to `COc1cc(-c2cn(C)c(=O)c3cnccc23)cc(OC)c1CN(C)C`, for which the “viability (% of control)” value was 115%. Consider `COc1cc2c3c(n(CCCn4ccnc4)c(=O)c2cc1OC)-c1cc2c(cc1C3=O)OCO2`, for which the Potency is 20.9 nM (active). `CC#CC(=O)N1CC[C@@H](n2c(=O)n(-c3ccc(Oc4ccccc4)cc3)c3c(N)ncnc32)C1`: the “viability (% of control)” value is 58.4%.

With `O=C(O)CNC(=O)c1ncc(-c2cccc(Cl)c2)cc1O`, the “viability (% of control)” value was 117%.

Turning to `C=C1C[C@@H]2CC[C@@]34C[C@H]5O[C@H]6[C@@H](O3)[C@H]3O[C@H](CC[C@@H]3O[C@H]6[C@H]5O4)CC(=O)C[C@@H]3[C@@H](OC)[C@@H](C[C@H](O)CN)O[C@H]3C[C@H]3O[C@@H](CC[C@@H]1O2)C[C@@H](C)C3=C`, the Potency is 1.1 nM (active). Turning to `Cc1ccc(NS(=O)(=O)c2ccc3c(c2)C2C=CCC2C(c2ccc(C(=O)O)cc2)N3)cc1C` (configuration not stated), the “viability (% of control)” value is 116%. Still for that read-out and setting: the figure for `CCCC[C@@H](C=O)NC(=O)[C@H](CC(C)C)NC(=O)OCc1ccccc1` is 104%. With `CC(=O)O/N=C1\C(=O)N(Cc2cc(Cl)ccc2Cl)c2ccc(Cl)cc21`, the Potency was 8330 nM (active).

Take `C[C@H](CCC(=O)O)[C@H]1CC[C@H]2[C@@H]3[C@@H](O)C[C@@H]4C[C@H](O)CC[C@]4(C)[C@H]3CC[C@]12C`: the “viability (% of control)” value was 114%.

For the molecule `COc1ccc2c(c1)CC[C@@H]1[C@@H]2CC[C@]2(C)[C@@H](NCCCCCCN3C(=O)C=CC3=O)CC[C@@H]12`, the “viability (% of control)” value is 101%.

Turning to `COc1cc2c3c(n(CCCN4CCOCC4)c(=O)c2cc1OC)-c1cc2c(cc1C3=O)OCO2`, the Potency is 93.4 nM (active).

For the molecule `COc1cc(F)ccc1-c1ncnc(Nc2cccc(CS(C)(=N)=O)c2)n1` (configuration not stated), the Potency was 833 nM (active).

Take `COc1cc2c3c(n(CCCNCCO)c(=O)c2cc1OC)-c1cc2c(cc1C3=O)OCO2`: the Potency was 74.2 nM (active). As to `CCCCCCCCCCCC(CC1OC(=O)C1CCCCCC)OC(=O)C(CC(C)C)NC=O` (configuration not stated), the “viability (% of control)” value is 102%. The same measure, in the same setting: with `CC(=O)NCCCS(=O)(=O)O` the figure was 103% [at 15.6 µM]. With `CC(C)n1ncnc1-c1cn2c(n1)-c1ccc(O[C@@H](C)C(N)=O)cc1OCC2`, the Potency is 5250 nM (active). For `COc1ccc(S(=O)(=O)N2CCc3cccc(-c4ccncc4)c32)cc1`, the Potency is 1180 nM (active). For `Cc1cc(C)c2c(c1)[C@@H](N(Cc1cc(C(F)(F)F)cc(C(F)(F)F)c1)c1nnn(C)n1)CCCN2CC1CCC(C(=O)O)CC1` (some centres not stated), the “viability (% of control)” value was 91.8%.

Turning to `CCO[C@@H]1OC(=O)C[C@@H]1NC(=O)[C@@H]1CCCN2C(=O)CC[C@H](NC(=O)c3nccc4ccccc34)C(=O)N12`, the “viability (% of control)” value was 109%. Take `CCCCC[C@H](O)/C=C/[C@H]1[C@H](O)CC(=O)[C@@H]1CCCCCCC(=O)O`: the Potency is 11800 nM (active). Regarding `COc1cc2nccc(Oc3ccc(NC(=O)c4cn(C(C)C)c(=O)n(-c5ccc(F)cc5)c4=O)cc3F)c2cc1OC`, the “viability (% of control)” value was 100%.

The nature of the next assay: BET inhibitor-based combinations targeting novel dependencies in MECOM-rearranged (r) AML: AML-191 cell line (AID 2202236; note: nearly all actives have a fitted effect of over 35% in size;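 for viability (% of control): plate controls were vehicle wells for no effect and wells without cells for full effect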). The conditions noted are these: AML-191 viability, CellTiter-Glo luminescence, 48 h; series mostly up to 46 µM; viability (% of control): at the top concentration. The procedure, abridged: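 Cells were plated at 500 per well and exposed to an 11-point dose series of each drug for 48 hr. Viability was measured by CellTiter-Glo luminescence, normalized to DMSO and empty-well controls, and summarized as AUC and per-cell-line Z-AUC.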
For `O=C(CCCCCCC(=O)N/N=C/c1ccc(N(c2ccccc2)c2ccccc2)cc1)NO`, the Potency is 6610 nM (active). The same measure, in the same setting: with `Nc1nc(F)nc2c1ncn2[C@@H]1O[C@H](COP(=O)(O)O)[C@@H](O)[C@@H]1O` the figure was 3320 nM (active). Turning to `COc1cc(-c2cn(C)c(=O)c3cnccc23)cc(OC)c1CN(C)C`, the “viability (% of control)” value was 111%. Turning to `COc1cc2c3c(n(CCCn4ccnc4)c(=O)c2cc1OC)-c1cc2c(cc1C3=O)OCO2`, the Potency was 33.2 nM (active). The same measure, in the same setting: with `COc1nnc2ccc(N3CCC(c4ccc(OCCN5CCN(C)C(=O)[C@H]5C)cc4)CC3)nn12` the figure was 83.3 nM (active). On to `CCC(C)CNCC(=O)N1CCc2sccc2C1c1cccc(C)n1` (configuration not stated), for which the “viability (% of control)” value was 111%. Consider `C=C1C[C@@H]2CC[C@@]34C[C@H]5O[C@H]6[C@@H](O3)[C@H]3O[C@H](CC[C@@H]3O[C@H]6[C@H]5O4)CC(=O)C[C@@H]3[C@@H](OC)[C@@H](C[C@H](O)CN)O[C@H]3C[C@H]3O[C@@H](CC[C@@H]1O2)C[C@@H](C)C3=C`, for which the Potency was 1.5 nM (active). Turning to `Cc1ccc(NS(=O)(=O)c2ccc3c(c2)C2C=CCC2C(c2ccc(C(=O)O)cc2)N3)cc1C` (configuration not stated), the “viability (% of control)” value is 102%. For the molecule `CC(=O)O/N=C1\C(=O)N(Cc2cc(Cl)ccc2Cl)c2ccc(Cl)cc21`, the Potency was 2350 nM (active). As for `Cc1c(C(=O)Nc2ccc(Oc3ccnc4[nH]cc(-c5ccccc5)c34)c(F)c2)c(=O)n(-c2ccc(F)cc2)n1C`, the Potency was 590 nM (active).

On to `C[C@H](CCC(=O)O)[C@H]1CC[C@H]2[C@@H]3[C@@H](O)C[C@@H]4C[C@H](O)CC[C@]4(C)[C@H]3CC[C@]12C`, for which the “viability (% of control)” value was 105%.

For the molecule `COc1ccc2c(c1)CC[C@@H]1[C@@H]2CC[C@]2(C)[C@@H](NCCCCCCN3C(=O)C=CC3=O)CC[C@@H]12`, the “viability (% of control)” value is 98.3%. For the molecule `COc1cc2c3c(n(CCCN4CCOCC4)c(=O)c2cc1OC)-c1cc2c(cc1C3=O)OCO2`, the Potency is 105 nM (active). Take `COc1cc(F)ccc1-c1ncnc(Nc2cccc(CS(C)(=N)=O)c2)n1` (configuration not stated): the Potency was 662 nM (active).

Take `C[C@H](NC(=O)c1c(N)nn2cccnc12)c1cc2cccc(C#Cc3cnn(C)c3)c2c(=O)n1-c1ccccc1`: the Potency was 1820 nM (active). With `NC1CCCN(c2c(/C=C3\SC(=O)NC3=O)cccc2-c2ccccc2)C1` (configuration not stated), the Potency is 18600 nM (active). In the case of `COc1cc2c3c(n(CCCNCCO)c(=O)c2cc1OC)-c1cc2c(cc1C3=O)OCO2`, the Potency was 166 nM (active). Turning to `C[C@H]1CNCCCN1S(=O)(=O)c1cccc2cncc(F)c12`, the “viability (% of control)” value is 99.2% [at 15.6 µM].

Turning to `NC[C@H]1O[C@H](O[C@H]2[C@H](O)[C@@H](O[C@H]3O[C@H](CO)[C@@H](O)[C@H](N)[C@H]3O)[C@H](N)C[C@@H]2N)[C@H](N)C[C@@H]1O`, the “viability (% of control)” value is 87.7%. As for `CC(=O)NCCCS(=O)(=O)O`, the “viability (% of control)” value was 113% [at 15.6 µM].

Take `COc1ccc(C(=O)N2CCN(c3ccc4c(c3)CCC(=O)N4)CC2)cc1OC`: the “viability (% of control)” value was 104%. For the molecule `Cc1c(-c2cnccn2)ssc1=S`, the “viability (% of control)” value was 84.6%. Take `Cc1ccc(NC(=O)NCc2ccc3c(c2)CN(C2CCC(=O)NC2=O)C3=O)cc1Cl` (configuration not stated): the Potency is 2.3 nM (active). Still for that read-out and setting: with `COc1ccc(S(=O)(=O)N(C(C)=O)c2ccccc2/C=C/c2cc[n+]([O-])cc2)cc1` the figure was 1180 nM (active); with `COc1ccc(S(=O)(=O)N2CCc3cccc(-c4ccncc4)c32)cc1`, 1050 nM (active).

`CCO[C@@H]1OC(=O)C[C@@H]1NC(=O)[C@@H]1CCCN2C(=O)CC[C@H](NC(=O)c3nccc4ccccc34)C(=O)N12`: the “viability (% of control)” value is 114%. As for `CCCCC[C@H](O)/C=C/[C@H]1[C@H](O)CC(=O)[C@@H]1CCCCCCC(=O)O`, the “viability (% of control)” value was 91.2%. On to `CC(C)C[C@H](NC(=O)[C@H](Cc1ccccc1)NC(=O)OCc1ccccc1)C(=O)C=O`, for which the Potency is 26300 nM (active).
